Laboratory results published in the supplement of paper PMC12494721.
Where a name gives a salt, the structure may show the parent alone.

The compounds below were run on Ruminococcus gnavus DSM 108212 (assay: growth (OD595) fold change vs plate DMSO controls (fold change (ratio)); higher = more growth). Settings: incubation time: 27 h, anaerobic, 37 °C;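 for the amine columns active = adjusted P below 0.05 in both replicates with a change the same way and a mean fold change under 0.8 or over 1.25; inactive = the rest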.
Outline: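 Growth is expressed as the fold change relative to the median of the DMSO control wells on each plate. Cultures in mGAM were grown anaerobically in 96-well plates for 27 h at 37 °C, shaken, and read at 595 nm. Readings were blank-subtracted, corrected for compound background with 20 µM compound solutions in water, and converted to OD with a calibration factor of 5. Fold changes above 1.5 were set to NA, and each value is the mean of 2 biological replicates.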

Question: `Cc1nnc(NS(=O)(=O)c2ccc(N)cc2)s1` [Sulfamethizole] (20 µM) was tested. Which growth did it give?
Answer: 1.12

Question: For `OC[C@H](O)C(O)[C@@H](O)CO` [L-Arabinitol] (50 µM), which growth is on record?
Answer: 0.985

Question: Which growth does the source give for `CN/C(=N\CCSCc1nc[nH]c1C)NC#N` [Cimetidine] (20 µM) here?
Answer: 1.18

Question: Which growth does the source give for `CCN(CC)C(=O)/C(C#N)=C/c1cc(O)c(O)c([N+](=O)[O-])c1` [Entacapone] (20 µM) here?
Answer: 1.07

Question: How did the growth turn out when `OC(CNCC(O)C1CCc2cc(F)ccc2O1)C1CCc2cc(F)ccc2O1` (stereo unspecified) [Nebivolol hydrochloride] (20 µM) was run?
Answer: 0.785

Question: Which growth does the source give for `CCN(CC)CC(=O)Nc1c(C)cccc1C` [Lidocaine hydrochloride] (20 µM) here?
Answer: 0.66

Question: How did the growth turn out when `C[C@H](NCc1ccc(OCc2cccc(F)c2)cc1)C(N)=O` [Safinamide] (20 µM) was run?
Answer: 1.07

Question: Which growth does the source give for `CN(C)CCc1c[nH]c2ccc(Cn3cncn3)cc12` [Rizatriptan benzoate] (20 µM) here?
Answer: 0.996

Question: Which growth does the source give for `C[C@H]1C[C@@H]2[C@H]([C@@H](O)C[C@@]3(C)[C@H]2CC[C@]3(O)C(=O)CO)[C@@]2(C)C=CC(=O)C=C12` [Methylprednisolone, 6-alpha] (20 µM) here?
Answer: 0.836

Question: With `CC1COc2ccccc2N1C(=O)C(Cl)Cl` (stereo unspecified) (20 µM) as the compound, how does the growth read?
Answer: 0.965

Question: How did the growth turn out when `C=C1c2cccc(O)c2C(O)=C2C(=O)[C@]3(O)C(O)=C(C(N)=O)C(=O)[C@@H](N(C)C)[C@@H]3[C@@H](O)[C@H]12` [Methacycline hydrochloride] (20 µM) was run?
Answer: 0.836

Question: How did the growth turn out when `CCN1CCCC(OC(=O)C(c2ccccc2)c2ccccc2)C1` (stereo unspecified) [Piperidolate hydrochloride] (20 µM) was run?
Answer: 0.893

The compounds below were run on Klebsiella aerogenes DSM 30053 (assay: fold change of Histamine concentration vs plate DMSO controls (fold change (ratio)); higher = more amine produced, active = hit call of the paper (significant change in both replicates, either direction)). Settings: incubation time: 27 h, anaerobic, 37 °C.
Outline: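 In 80 µL wells, cultures of four gut bacterial strains in mGAM started at OD 0.1 before a 1:1 dilution and grew anaerobically at 37 °C for 27 h. Compounds were added to 20 µM final, except sweeteners at 50 µM final. After extraction of whole cultures with cold acetonitrile/methanol plus 0.1% formic acid and centrifugation, amines were measured by LC–triple-quadrupole MS in dynamic MRM mode against external calibration curves, with within-batch drift correction. Values give fold change over DMSO controls on the same plate, averaged across 2 biological replicates.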

Question: Which “fold change of Histamine concentration” value does the source give for `CN1CCC(=C2c3ccccc3CCc3cccnc32)CC1` [Azatadine maleate] (20 µM) here?
Answer: 1.05 (inactive)

Question: With `CC(=O)OC[C@H]1O[C@@H]([S-])[C@H](OC(C)=O)[C@@H](OC(C)=O)[C@@H]1OC(C)=O.CCP(CC)CC.[Au+]` [Auranofin] (20 µM) as the compound, how does the “fold change of Histamine concentration” value read?
Answer: 0.65 (active)

Question: For `C=CCOC(Cn1ccnc1)c1ccc(Cl)cc1Cl` (stereo unspecified) (20 µM), which “fold change of Histamine concentration” value is on record?
Answer: 0.976 (inactive)

Question: How did the “fold change of Histamine concentration” value turn out when `CC[C@H](C)C(=O)O[C@H]1CCC=C2C=C[C@H](C)[C@H](CC[C@@H]3C[C@@H](O)CC(=O)O3)[C@H]21` [Mevastatin] (20 µM) was run?
Answer: 0.995 (inactive)

Question: How did the “fold change of Histamine concentration” value turn out when `NS(=O)(=O)c1cc2c(cc1Cl)NC(Cc1ccccc1)NS2(=O)=O` (stereo unspecified) [Benzylhydrochlorothiazide] (20 µM) was run?
Answer: 0.96 (inactive)

Question: How did the “fold change of Histamine concentration” value turn out when `O=c1[nH]c(=O)n(C2CCCO2)cc1F` (stereo unspecified) [Tegafur] (20 µM) was run?
Answer: 0.969 (inactive)

Question: How did the “fold change of Histamine concentration” value turn out when `Cc1nn(C)c(Oc2ccccc2)c1/C=N/OCc1ccc(C(=O)OC(C)(C)C)cc1` (20 µM) was run?
Answer: 0.993 (inactive)

Question: `CS(=O)(=O)OCCCCOS(C)(=O)=O` [Busulfan] (20 µM) was tested. Which “fold change of Histamine concentration” value did it give?
Answer: 0.992 (inactive)

Question: `CCSc1ccc2c(c1)N(CCCN1CCN(C)CC1)c1ccccc1S2` [Thiethylperazine maleate] (20 µM) was tested. Which “fold change of Histamine concentration” value did it give?
Answer: 1.01 (inactive)

Question: How did the “fold change of Histamine concentration” value turn out when `Cc1ncc([N+](=O)[O-])n1C` [Dimetridazole] (20 µM) was run?
Answer: 0.868 (inactive)

Question: For `CC[C@@H]1C(=O)OC[C@@H]1Cc1cncn1C` [Pilocarpine nitrate] (20 µM), which “fold change of Histamine concentration” value is on record?
Answer: 0.95 (inactive)

Question: For `Clc1ccc(C(Cn2ccnc2)OCc2ccsc2Cl)c(Cl)c1` (stereo unspecified) [Tioconazole] (20 µM), which “fold change of Histamine concentration” value is on record?
Answer: 1.05 (inactive)

Question: `c1coc(CNc2ncnc3[nH]cnc23)c1` [Kinetin] (20 µM) was tested. Which “fold change of Histamine concentration” value did it give?
Answer: 0.974 (inactive)

Question: Which “fold change of Histamine concentration” value does the source give for `CC1(C)O[C@@H]2C[C@H]3[C@@H]4CCC5=CC(=O)CC[C@]5(C)[C@@]4(F)[C@@H](O)C[C@]3(C)[C@]2(C(=O)CCl)O1` [Halcinonide] (20 µM) here?
Answer: 0.941 (inactive)

Question: With `CC(=O)N[C@@H](CC(C)C)C(=O)O` [N-Acetyl-L-leucine] (20 µM) as the compound, how does the “fold change of Histamine concentration” value read?
Answer: 0.86 (inactive)

Question: Which “fold change of Histamine concentration” value does the source give for `COc1cccc(CCc2ccccc2OCC(CN(C)C)OC(=O)CCC(=O)O)c1` (stereo unspecified) [Sarpogrelate hydrochloride] (20 µM) here?
Answer: 0.977 (inactive)

Question: `CN1CCC(=C2c3ccccc3CCc3sccc32)CC1` [Pizotifen malate] (20 µM) was tested. Which “fold change of Histamine concentration” value did it give?
Answer: 1.06 (inactive)

Question: Which “fold change of Histamine concentration” value does the source give for `Oc1ccc2ccccc2c1N=Nc1ccccc1` [Sudan I (1-phenylazo-2-hydroxynaphthalene)] (20 µM) here?
Answer: 0.924 (inactive)

Question: For `CC(C)(C)c1ccc(C(=O)CCCN2CCC(OC(c3ccccc3)c3ccccc3)CC2)cc1` [Ebastine] (20 µM), which “fold change of Histamine concentration” value is on record?
Answer: 1.02 (inactive)

Question: For `O=c1oc2cc(O)ccc2s1` [Tioxolone] (20 µM), which “fold change of Histamine concentration” value is on record?
Answer: 1.02 (inactive)

Question: Which “fold change of Histamine concentration” value does the source give for `CCCOc1ccc(C(=O)OCCN(CC)CC)cc1N` [Proparacaine hydrochloride] (20 µM) here?
Answer: 0.892 (inactive)

Question: With `CC(C)NC[C@H](O)COc1cccc2ccccc12` [(S)-(-)-Propranolol hydrochloride] (20 µM) as the compound, how does the “fold change of Histamine concentration” value read?
Answer: 0.885 (inactive)

Question: With `COc1cc(C(=O)NCc2ccc(OCCN(C)C)cc2)cc(OC)c1OC` [Trimethobenzamide hydrochloride] (20 µM) as the compound, how does the “fold change of Histamine concentration” value read?
Answer: 0.877 (inactive)

Question: For `N[C@@H](Cc1cc(I)c(Oc2cc(I)c(O)c(I)c2)c(I)c1)C(=O)O` [(L) Thyroxine] (20 µM), which “fold change of Histamine concentration” value is on record?
Answer: 1.05 (inactive)

Question: With `O=C(NCC(O)CO)c1c(I)c(C(=O)NCC(O)CO)c(I)c(N(CCO)C(=O)CO)c1I` (stereo unspecified) [Ioversol] (20 µM) as the compound, how does the “fold change of Histamine concentration” value read?
Answer: 0.997 (inactive)

Question: `CCCCC[C@H](O)/C=C/[C@H]1[C@H](O)CC(=O)[C@@H]1CCCCCCC(=O)O` [Alprostadil] (20 µM) was tested. Which “fold change of Histamine concentration” value did it give?
Answer: 1.08 (inactive)

Question: For `CC(C)(CO)[C@@H](O)C(=O)NCCCC(=O)O` [Hopantenate calcium] (20 µM), which “fold change of Histamine concentration” value is on record?
Answer: 1.03 (inactive)

Question: How did the “fold change of Histamine concentration” value turn out when `Cc1nnc(NS(=O)(=O)c2ccc(N)cc2)s1` [Sulfamethizole] (20 µM) was run?
Answer: 0.935 (inactive)

Question: With `OC[C@H](O)C(O)[C@@H](O)CO` [L-Arabinitol] (50 µM) as the compound, how does the “fold change of Histamine concentration” value read?
Answer: 1 (inactive)

Question: Which “fold change of Histamine concentration” value does the source give for `CN/C(=N\CCSCc1nc[nH]c1C)NC#N` [Cimetidine] (20 µM) here?
Answer: 0.893 (inactive)

Question: `CCN(CC)C(=O)/C(C#N)=C/c1cc(O)c(O)c([N+](=O)[O-])c1` [Entacapone] (20 µM) was tested. Which “fold change of Histamine concentration” value did it give?
Answer: 1.01 (inactive)

Question: `OC(CNCC(O)C1CCc2cc(F)ccc2O1)C1CCc2cc(F)ccc2O1` (stereo unspecified) [Nebivolol hydrochloride] (20 µM) was tested. Which “fold change of Histamine concentration” value did it give?
Answer: 1.03 (inactive)

Question: Which “fold change of Histamine concentration” value does the source give for `CCN(CC)CC(=O)Nc1c(C)cccc1C` [Lidocaine hydrochloride] (20 µM) here?
Answer: 1.08 (inactive)

Question: `C[C@H](NCc1ccc(OCc2cccc(F)c2)cc1)C(N)=O` [Safinamide] (20 µM) was tested. Which “fold change of Histamine concentration” value did it give?
Answer: 1.02 (inactive)

Question: With `CN(C)CCc1c[nH]c2ccc(Cn3cncn3)cc12` [Rizatriptan benzoate] (20 µM) as the compound, how does the “fold change of Histamine concentration” value read?
Answer: 0.934 (inactive)

Question: How did the “fold change of Histamine concentration” value turn out when `C[C@H]1C[C@@H]2[C@H]([C@@H](O)C[C@@]3(C)[C@H]2CC[C@]3(O)C(=O)CO)[C@@]2(C)C=CC(=O)C=C12` [Methylprednisolone, 6-alpha] (20 µM) was run?
Answer: 0.992 (inactive)

Question: `CC1COc2ccccc2N1C(=O)C(Cl)Cl` (stereo unspecified) (20 µM) was tested. Which “fold change of Histamine concentration” value did it give?
Answer: 1.02 (inactive)

Question: With `C=C1c2cccc(O)c2C(O)=C2C(=O)[C@]3(O)C(O)=C(C(N)=O)C(=O)[C@@H](N(C)C)[C@@H]3[C@@H](O)[C@H]12` [Methacycline hydrochloride] (20 µM) as the compound, how does the “fold change of Histamine concentration” value read?
Answer: 0.0707 (active)

Question: `CCN1CCCC(OC(=O)C(c2ccccc2)c2ccccc2)C1` (stereo unspecified) [Piperidolate hydrochloride] (20 µM) was tested. Which “fold change of Histamine concentration” value did it give?
Answer: 1.02 (inactive)
